Out of some 2,200 compounds screened, about 530 (24%) were called active. These entries were drawn from the full list. Entries with a potency or affinity are not part of this list. Values without a mark were called inactive.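 How the source made its calls: active means inhibition above a set limit at one or more concentrations of the dose series; inactive means inhibition under that limit at every dose.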
Experiment: S. Typhimurium nonspecific reporter signal inhibition – Salmonella Typhimurium, GFP fluorescence, counter-screen for PhoP regulon inhibitor project, dose response (AID 2401);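 further: S. typhimurium with Mg-insensitive nmpC-GFP reporter grown at 10 µM Mg2+; drop in reporter fluorescence reflects general culture growth inhibition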
Details: 4 h; series mostly up to 150 µM; inhibition: at the top concentration

Compound	inhibition
O=C(CCCN1Cc2ccccc2C1)c1ccc(F)cc1	2.23%
CCOc1ccc(/C=C/C(=O)Nc2ccc(OC)cc2[N+](=O)[O-])cc1	-20.8%
O=C(CSc1nc2ccccc2[nH]1)Nc1ccc(F)c(F)c1	5.43%
O=C(CNc1ccccc1)Nc1ccc(F)cc1	16.5%
COc1ccc(NC(=O)ON=C2c3ccccc3-c3ccccc32)cc1	12.5%
Cc1ccc(-c2cc(-c3ccc(Cl)cc3)c(C#N)c(N)n2)o1	2.62%
O=C1CCc2cc(S(=O)(=O)N3CCN(c4cccc(Cl)c4)CC3)ccc2N1	-14.1%
CCNC(=S)NNC(=O)c1ccc(OC(F)F)cc1	-1.1%
Cc1ccc(NC(NC(=O)c2ccccn2)C(Cl)(Cl)Cl)cc1 (centres undefined)	-10.7%
S=C(Nc1ccc(Cl)c(Cl)c1)N1CCOCC1	-1.89%
COC(=O)CCC(=O)Nc1ccc(Cl)c(Cl)c1	21.1%
CCN(C(=O)COc1cc(=O)n(CC)c2ccccc12)c1cccc(Cl)c1	-6.53%
O=C(c1ccc(Oc2ccccc2)cc1)c1nc2c(n1O)CCCC2	14.3%
CC(C)(C)c1cc2cccnc2n1Cc1cccc(Cl)c1	-26.7%
Nc1ncncc1-c1ccc([N+](=O)[O-])cc1	36.5%
O=C(Cn1ncc2c(=O)oc3ccccc3c21)N1CCN(c2ccccn2)CC1	-15.8%
O=C1CC(SCc2nc3ccccc3[nH]2)C(=O)N1c1ccc(Cl)cc1 (centres undefined)	-18.6%
Cc1ccc(C(=O)CSC2=C(C#N)C(c3ccco3)CC(=O)N2)c(C)c1 (centres undefined)	-15.7%
O=c1cc(-c2ccc([N+](=O)[O-])cc2)nc2cc(-c3ccc(Cl)cc3)[nH]n12	-32%
Cc1ccc2cccc(Oc3ncnc4scc(-c5ccccc5)c34)c2n1	-17.1%
CN1c2ccccc2C(=O)NC1c1ccc([N+](=O)[O-])s1 (centres undefined)	-3.11%
NC(CSC12CC3CC(CC(C3)C1)C2)C(=O)O (centres undefined)	-19.5%
Cc1cc(-c2nnc(-c3ccccc3)c(-c3ccccc3)n2)c(C)o1	-11.2%

Compound	inhibition
O=C(N/N=C/c1ccco1)c1cccc(S(=O)(=O)Nc2ccccc2Cl)c1	-10.1%
Cc1ccc(-n2c(C)cc(/C=N/NC(N)=S)c2C)cc1	29.6%
CCn1c2ccccc2c2cc(/C=N/NC(=O)c3ccccc3)ccc21	6.74%
CCN(CC)S(=O)(=O)c1cccc(C(=O)NC(Cc2c[nH]c3ccccc23)c2nnc3n2CCC3)c1 (centres undefined)	-14.8%
O=C1c2ccccc2C2=Nc3ccccc3SC(c3cccc(F)c3)C12 (centres undefined)	18%
CC1C(C#N)=C(N)OC2=C1C(=O)CCC2 (centres undefined)	-0.77%
Cc1cccc(NC(=O)CCC(=O)OCc2ccc(Br)cc2)c1	-16%
Cc1ccnc2nc(C(=O)Nc3ccc4c(c3)OCO4)nn12	-5.04%
CN(C)c1ccc([C@@H]2[C@@H]([N+](=O)[O-])[C@H]3C=Cc4ccccc4N3[C@H]2C(=O)c2ccc(Cl)cc2)cc1	33.2%
COc1ccc(OC)c(/C=N/NC(=O)c2cc3c(OC)c(OC)ccc3[nH]2)c1	-7.95%
O=C(Cc1cccs1)Nc1cccc(-c2nc3cc4ccccc4cc3[nH]2)c1	-6.72%
Cc1cc(/C=N/n2cnnc2)c(C)n1-c1ccc(OCc2ccc(F)cc2)cc1	-15.3%
O=C(O)CC(NC(=S)NCc1ccccc1)C(=O)O (centres undefined)	-29.4%
COC(=O)c1ccc(Nc2cc(C)nc3ccccc23)cc1	-28.9%
COc1ccc(/C=N/Nc2cc(C)nc3c(C)cccc23)cc1	2.4%
O=c1c2oc3ccccc3c2ncn1Cc1ccc(Cl)cc1	-19.4%
Cc1[nH]n(-c2ccccc2)c(=O)c1-c1ccc(Cl)cc1	-3.67%
Cc1c(C(c2cccc([N+](=O)[O-])c2O)c2c(C)n(C)n(-c3ccccc3)c2=O)c(=O)n(-c2ccccc2)n1C	5.18%
COc1ccc(OC)c(NC(=O)c2ccccc2NS(=O)(=O)c2cccc3cccnc23)c1	-10.6%
Nc1nnc(SCc2ccc3c(c2)OCO3)s1	-26.3%
CCOC(=O)C(NS(=O)(=O)c1ccccc1)(C(F)(F)F)P(=O)(OCC(C)C)OCC(C)C (centres undefined)	-23.4%
c1ccc(-c2cc(CSc3nc4ccccc4[nH]3)on2)cc1	1.38%
Cc1ccc(N=Cc2sc(O)c3ccccc23)cc1	-41.8%

Compound	inhibition
N=c1sccn1CC(=O)Nc1ccccc1Oc1ccccc1	-13%
O=C(NCCNc1ccc([N+](=O)[O-])cc1C(F)(F)F)c1ccccc1F	-7.25%
O=C(NCCNc1ccc([N+](=O)[O-])cc1C(F)(F)F)c1ccc(F)cc1	31.5%
O=C(NCC(=O)N(c1cccnc1)C(C(=O)NCc1ccco1)c1ccccc1)c1ccco1 (centres undefined)	9.19%
COc1ccc(N2C(=O)[C@@H]3[C@H](C2=O)[C@H]2c4ccccc4C=CN2[C@@H]3C(=O)Nc2ccccc2)cc1	28%
CCCc1cc(C(=O)Cc2ccc(C(=O)OCC)o2)c(O)cc1O	23.5%
CCOc1ccccc1NS(=O)(=O)c1ccc(Br)s1	-23.1%
O=C(Oc1ccc(N(Cc2cccs2)C2=NS(=O)(=O)c3ccccc32)cc1)c1ccc(Cl)cc1	28.4%
COc1ccc2c(c1)CC/C(=C\Nc1ccc3c(c1)OCO3)C2=O	-15.1%
CCN(CC)CCNC(=O)c1cn(CC)c2cc(N3CCN(C(=O)c4ccco4)CC3)c(F)cc2c1=O	-18%
CN(C)CCNC(=O)c1ccc(COCC(F)(F)F)cc1	-10.8%
COC(=O)COc1ccc(S(=O)(=O)Nc2ccccc2SC)cc1	-26.3%
Cc1cc(CNC(=O)Nc2ccc3c(c2)OCO3)nn1C	-5.69%
Oc1ccc(Nc2nc(-c3cccs3)cs2)cc1	33%
O=C(NCc1cn2ccsc2n1)Nc1ccc(Cl)cc1	-22.4%
CC(C)c1ccc(NC(=O)N(CCc2nc3ccccc3[nH]2)C2CCCC2)cc1	-18.2%
Brc1ccc2cccnc2c1	-23.6%
O=C1C2C3c4ccccc4C(c4ccccc43)C2C(=O)N1c1cccc2cccnc12 (centres undefined)	-20.1%
C/C(=N/Nc1nc(-c2ccccc2)cc(-c2ccc(F)cc2)n1)c1cccc(N)c1	-5.41%
CC(=O)Nc1c(C#N)c(C(C)(C)C)cn1C	1.65%
CCOc1cc(C2C(C(=O)OC)=C(C)N=C3SCCC(=O)N32)ccc1OC(C)=O (centres undefined)	-28.1%
O=C(NCc1ccc2c(c1)OCO2)c1ccc(-n2cnnn2)cc1	-4.67%
CCCN1C(=O)SC(CC(=O)Nc2ccc(Br)cc2)C1=O (centres undefined)	8.66%

Compound	inhibition
CCn1c(C)cc(=S)c2ccccc21	-47%
O=C(NCCCN1CCCC1=O)c1ccc(Cl)c(NS(=O)(=O)c2ccc(F)cc2)c1	-14.2%
CC1CCCCN1Cc1cnc(Cl)s1 (centres undefined)	-20.6%
Oc1ccc(Br)cc1-c1ccn[nH]1	30.8%
Cc1ccc(N(CC(=O)Nc2cccc(C)c2)S(=O)(=O)c2cccc3nonc23)cc1	1.6%
Cc1ncc(C23CC4CC(CC(C4)C2)C3)[nH]1	-14.8%
O=C1C2=C(NC(=S)NC2c2ccc(Cl)cc2)NC(c2ccc(Cl)cc2)N1c1ccc(Cl)cc1 (centres undefined)	34% [at 75 µM]
Cc1ccc(C=Nc2ccccc2C(N)=O)cc1	-19.9%
CC(C)CCn1c(SCC(=O)N2CC(=O)Nc3ccccc32)nc2scc(-c3cccs3)c2c1=O	8.29%
C=CCNc1ncnc2ccc(Br)cc12	-22.4%
c1coc(CNc2ncnc3ccccc23)c1	-7.32%
CCOC(=O)N1CCN(S(=O)(=O)c2ccc(C(=O)NNc3nc4cc(C)cc(C)c4s3)cc2)CC1	27.3%
c1ccc(CN2CCN(c3nc(-c4ccccc4)nc(-n4ccnc4)n3)CC2)cc1	-6.55%
CCCOC(=O)Oc1ccc2c(=O)c(Oc3cc(C)cc(C)c3)coc2c1	-7.81%
Cc1ccccc1NC(=S)NC1CCN(Cc2ccccc2)CC1	-15.9%
OC1(c2ccc3ccccc3c2)CCN(Cc2ccccc2)C1 (centres undefined)	8.53%
O=C1c2cccc(OCC(=O)N3N=C(c4cccs4)CC3c3ccc(F)cc3)c2CCN1Cc1cccnc1 (centres undefined)	-8.74%
COc1ccc(O)c(/C=c2/sc3nc4cc(C)c(C)cc4n3c2=O)c1	-18.9%
Cc1ccc2c(CN3CCC(C)CC3)cc(=O)oc2c1	2.64%
O=C(Cn1cnc2ccccc2c1=O)NCc1ccco1	-11.4%
CCn1nc(C(=O)OC(C(=O)c2c[nH]c3ccccc23)c2ccccc2)c2ccccc2c1=O (centres undefined)	14.3%
Cc1ccc(C)c(C(=O)NCc2ccncc2)c1	-45.6%
CCOC(=O)c1ccc(N2CCN(c3ccc(F)cc3)CC2)c(NC(=O)Nc2cccc(OC)c2)c1	-10.5%

Compound	inhibition
CCN(CC)CCN(Cc1cc2cc3c(cc2[nH]c1=O)OCCO3)C(=O)NC1CCCCC1	11.3%
N#Cc1c(-c2ccccc2)ccn(Cc2cccc(Cl)c2)c1=O	1.76%
CSc1nnc(NC(=O)CCc2ccccc2)s1	13.7%
O=C(CSc1nc(Nc2ccccc2)nc(N2CCOCC2)n1)Nc1ccc([N+](=O)[O-])cc1	-22.3%
O=C(Nc1cc(C(F)(F)F)ccc1Cl)C(NCc1ccccc1)c1ccccc1 (centres undefined)	-23.9%
O=C(NC1CCCC1)c1ccc(Cl)s1	38.4%
O=C(NNc1nc(-c2ccccc2)cs1)c1ccccc1	10.6%
COc1ccc(C2=Nc3cccc4cccc(c34)N2)cc1	28%
CCN(CC)S(=O)(=O)c1ccc(C(=O)N2CCN=C2SCc2cccnc2)cc1	-24.8%
Cc1cc(C)n2c(SCC(=O)NCc3ccco3)nnc2n1	-24.8%
Cc1ccc2nc(-c3ccc(Br)o3)oc(=O)c2c1	-1.76%
NC1=NC(=Nc2ccc(Br)cc2)c2ccccc21	19.6%
Cn1cnnc1SCC(=O)Nc1cccc(C(=O)O)c1	-11.9%
COc1ccc2nc(-c3ccccc3)cc(OC)c2c1	-9.85%
Nc1c(C(=O)Nc2ccc(F)cc2)sc2nc(-c3ccco3)ccc12	31.4%
Cc1cccc(-n2c(N)cc(=O)[nH]c2=S)c1	33.4%
COc1ccc(OCCSc2nnc(-c3ccc(OC)cc3)n2N)cc1	-17.8%
CCOC(=O)N1CCN(S(=O)(=O)c2ccc(C(=O)NNc3nc4c(C)cc(C)cc4s3)cc2)CC1	38.3%
Oc1ccc(NCc2ccccc2OCc2ccccc2F)cc1	11.3%
c1ccc2c(c1)CCN(c1ncnc3c1[nH]c1ccccc13)C2	-20.7%
O=C(C(=O)N1CCc2ccccc2C1)N1CCc2ccccc2C1	-29.3%
O=C(Nc1ccc(S(=O)(=O)N2CCCC2)cc1)c1ccc(CN2CCc3ccccc3C2)cc1	-24.6%

Source: PubChem BioAssay AID2401 (Southern Research Specialized Biocontainment Screening …, 2010)
